Consider 21 molecules from PubChem BioAssay (NCATS).

The nature of test [1]: qHTS to identify inhibitors of the type 1 interferon - major histocompatibility complex class I in skeletal muscle: primary screen against the NCATS Pharmaceutical Collection (AID 1347407).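 Note: luminescence of HiBiT knocked into endogenous HLA-B as interferon-induced MHC class I level.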 The procedure, abridged:
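HLA-B HiBiT myoblasts, dexamethasone-free growth medium + 4 ng/ml IFN-b; compounds pinned 1 h after seeding, […] from 46 uM; 24 h, 37 C, 5% CO2; lytic HiBiT detection, 10 min RT, luminescence.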
Background: qHTS replaces the single test concentration by a dilution series.

Test [2] addresses Protein phosphatase 1D (Homo sapiens) (UniProt O15297). Kind of test: RapidFire Mass Spectrometry qHTS Assay for Modulators of WT P53-Induced Phosphatase 1 (WIP1) (AID 1347424).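 Note: amount of dephosphorylated VEPPL-S-QETFS peptide product formed by WIP1.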 Note: potency is the fitted concentration of half-maximal effect. The procedure, abridged:
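Mass-spectrometric measurement of dephosphorylated peptide after a 5 min room-temperature reaction of 10 nM WIP1 with 2 uM phosphopeptide, following 1 h compound preincubation in 30 mM MgCl2 buffer.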

Test [3] in a line: Primary qHTS for inhibitors of La Crosse Virus (LACV) - induced cell death in SH-SY5Y cells (AID 1508616).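 Note: top concentration of the series differs between compounds; higher means more rescue of cells from virus-induced death.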 The procedure, abridged:
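SH-SY5Y, 6000 cells/well; cpd via pin tool in DMSO; LACV 0.01 MOI; 6 d 37C 5% CO2; ATPLite, 5 min RT; luminescence normalized to ±virus DMSO controls.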

In test [4] the target is Calcium and integrin-binding protein 1 (Homo sapiens) (UniProt Q99828). The test can be described thus: Primary qHTS for Identification of Calcium Integrin Binding Protein 1 (CIB1) Competitor (AID 1508620).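 Note: GST tagged CIB1 binding a fluorescein labelled alphaIIb integrin peptide tracer; top concentration of the series differs between compounds.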 The procedure, abridged:
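Fluorescence polarization competition: CIB1-GST (1 uM final) preincubated with compound 15 min at room temperature, then FITC-labeled alphaIIb peptide (100 nM final) added for another 15 min. Polarization read at Ex 480/Em 540.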

Test [5] can be described thus: Counterscreen qHTS for small molecule stabilizers of the endoplasmic reticulum resident proteome: GLuc-NoTag assay (AID 1508627). Note: series mostly up to about 76 µM. The procedure, abridged: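 Secreted GLuc lacking the SERCaMP modification is measured in SH-SY5Y cells exposed to compound for 19 h and then to thapsigargin (100 nM, 4 h) to deplete ER calcium; hits retested at 11 concentrations, up to 76.6 uM.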
A general note: A counterscreen serves to expose hits that act by an unwanted route or on another target.

Test [6] is described as follows: Confirmatory qHTS for small molecule stabilizers of the endoplasmic reticulum resident proteome: Secreted ER Calcium Modulated Protein (SERCaMP) assay (AID 1508628). Note: series mostly up to about 76 µM; nearly all actives have a fitted effect of over 40% in size. The procedure, abridged:
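Reporter secretion upon ER calcium depletion (100 nM thapsigargin, 4 h, 37C) is measured as medium luminescence with coelenterazine, after 16 h compound pretreatment of SH-SY5Y-GLuc-SERCaMP cells; primary at three concentrations up to 38.3 uM, follow-up at 11 (up to 76.6 uM).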

Test [7] addresses Protein phosphatase 1D (Homo sapiens) (UniProt O15297). Kind of test: Rhodamine-PBP qHTS Assay for Modulators of WT P53-Induced Phosphatase 1 (WIP1) (AID 1347425). The procedure, abridged: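 The read-out is the change in Rhodamine-PBP fluorescence (f1 - f0, ex 525/em 598 nm) as Pi is released, read each minute for 11 min. Final reaction: 5 nM WIP1, 10 uM phosphopeptide VEPPL-pS-QETFS, 10 uM Rh-PBP, 50 mM Tris-HCl pH 7.5, 30 mM MgCl2. Compound was preincubated with enzyme for 1 hour at room temperature.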

Test [8] can be described thus: qHTS for inhibitors of adenylyl cyclases using a fission yeast platform: a pilot screen against the NCATS LOPAC library (AID 1347410). The procedure, abridged:
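Read-out: fbp1-GFP fluorescence by laser scanning cytometry (488 nm laser), a gain of signal when AC/cAMP-PKA signalling is inhibited. Strain CHP2027 expressing AC9, GNAS and PDE4D2; compounds at up to 57 µM; 18 h, 30C.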

Test [9] addresses Single-stranded DNA cytosine deaminase (Homo sapiens) (UniProt Q9GZX7). Kind of test: Validation qHTS assay for inhibitors of Activation Induced Cytidine Deaminase (AID): AID signal (AID 1347429). The procedure, abridged:
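Steps: dispense AID with UDG; pin-transfer compound up to 114 uM final; add DJC20/DJC23 substrate and hold 4 hr at room temperature; add NaOH, hold 30 min; read FRET signal (540/590 nm).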

Test [10] addresses Calcium and integrin-binding protein 1 (Homo sapiens) (UniProt Q99828). Kind of test: Validation qHTS for Identification of Calcium Integrin Binding protein 1 (CIB1) Competitor (AID 1508618). The procedure, abridged: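 CIB1-GST (1 uM final) incubated 15 min at room temperature with compounds (up to 114 uM), then FITC-labelled alphaIIb peptide (100 nM) added. FP read (Ex 480/Em 540) after 15 min, pH 7.4 buffer containing 5 mM CaCl2.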

Test [11] in a line: qHTS to identify inhibitors of the type 1 interferon - major histocompatibility complex class I in skeletal muscle: primary screen against the NCATS Mechanism Interrogation Plate v5.0 (MIPE) Libary (AID 1347411). Note: nearly all actives have a fitted effect of over 65% in size. Note: potency is the fitted concentration of half-maximal effect. The procedure, abridged:
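Seed engineered human myoblasts (HLA-B HiBit) in medium without dexamethasone containing 4 ng/ml IFN-beta; after 1 hr add compound titrations (top 46 uM final). Incubate 24 hrs at 37 C, lyse 10 min with HiBiT reagent, read luminescence.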

Test [12] can be described thus: Confirmatory qHTS for VERO E6 Cytotoxicity Assay: Counterscreen for SARS-CoV-2 CPE Assay (AID 1508605; calls by dose curve; note: series mostly up to about 20 µM; nearly all actives have a fitted effect of over 60% in size).
The nature of test [13]: Confirmatory qHTS for activators (rescue) of SARS-CoV-2 Cytopathic Effect (CPE) (AID 1508606; calls by dose curve; note: potency is the fitted concentration of half-maximal effect; nearly all actives have a fitted effect of over 70% in size).
A short description of test [14]: Primary qHTS for inhibitors of SARS-S pseudo-typed particle cell entry (AID 1479145; calls by dose curve; note: series mostly up to about 57 µM; nearly all actives have a fitted effect of over 45% in size).
Test [15] can be described thus: Primary qHTS for Huh7 cytotoxicity: counterscreen for inhibitors of MERS-S pseudotyped particle cell entry (AID 1479147; calls by dose curve; note: potency is the fitted concentration of half-maximal effect).
Test [16] can be described thus: Primary qHTS for inhibitors of MERS-S pseudo-typed particle cell entry (AID 1479149; calls by dose curve; note: nearly all actives have a fitted effect of over 60% in size; note: potency is the fitted concentration of half-maximal effect).
The nature of test [17]: Primary qHTS for Vero E6 cytotoxicity: counterscreen for inhibitors of SARS-S pseudo-typed particle cell entry (AID 1479150; calls by dose curve; note: potency is the fitted concentration of half-maximal effect).
For test [18], the target named is Calcium and integrin-binding protein 1 (Homo sapiens) (UniProt Q99828). Kind of test: Confirmatory qHTS for Identification of Calcium Integrin Binding Protein 1 (CIB1) Competitor (AID 1508617). Note: nearly all actives have a fitted effect of over 65% in size. The procedure, abridged:
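Compounds at up to 114 uM final met 1 uM GST-tagged CIB1 for 15 min at room temperature (HEPES pH 7.4, 5 mM CaCl2). FITC-labelled alphaIIb peptide, 100 nM, added; polarization read after 15 min more.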

Inconclusive results are not listed. The source made the active and inactive calls. Unless noted, calls come from the whole dose curve; as a rule, active = well fitted curve in the direction sought with a large enough effect; inconclusive = small, poorly fitted or top-dose-only effect, or another doubt; inactive = no such curve, though single readings can be large; an effect the other way counts as inactive or inconclusive.

Chain of Calcium and integrin-binding protein 1 (Homo sapiens) (Q99828 whole entry, looked up): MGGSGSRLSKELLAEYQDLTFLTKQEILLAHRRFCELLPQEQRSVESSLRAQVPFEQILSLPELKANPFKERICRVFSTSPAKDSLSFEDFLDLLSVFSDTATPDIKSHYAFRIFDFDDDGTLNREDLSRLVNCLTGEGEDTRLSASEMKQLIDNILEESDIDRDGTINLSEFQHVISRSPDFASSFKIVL
Chain of Protein phosphatase 1D (Homo sapiens) (O15297 whole entry, looked up): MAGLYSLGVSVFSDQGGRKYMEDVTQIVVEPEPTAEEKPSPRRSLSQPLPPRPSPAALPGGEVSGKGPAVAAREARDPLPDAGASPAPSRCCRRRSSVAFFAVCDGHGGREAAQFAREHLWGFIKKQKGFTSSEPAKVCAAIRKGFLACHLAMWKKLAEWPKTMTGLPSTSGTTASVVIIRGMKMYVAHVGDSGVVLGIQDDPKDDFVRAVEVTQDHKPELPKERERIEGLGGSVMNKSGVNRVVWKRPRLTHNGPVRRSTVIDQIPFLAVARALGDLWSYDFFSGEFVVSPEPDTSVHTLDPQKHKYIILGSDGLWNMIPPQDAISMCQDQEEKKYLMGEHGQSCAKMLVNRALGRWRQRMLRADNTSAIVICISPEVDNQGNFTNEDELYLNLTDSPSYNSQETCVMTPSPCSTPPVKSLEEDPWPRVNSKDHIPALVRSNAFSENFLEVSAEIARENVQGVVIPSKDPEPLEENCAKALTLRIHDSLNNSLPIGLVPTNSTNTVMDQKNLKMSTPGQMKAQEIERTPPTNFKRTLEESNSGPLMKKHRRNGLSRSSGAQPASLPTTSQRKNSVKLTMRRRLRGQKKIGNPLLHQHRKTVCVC
Chain of Single-stranded DNA cytosine deaminase (Homo sapiens) (Q9GZX7 whole entry, looked up): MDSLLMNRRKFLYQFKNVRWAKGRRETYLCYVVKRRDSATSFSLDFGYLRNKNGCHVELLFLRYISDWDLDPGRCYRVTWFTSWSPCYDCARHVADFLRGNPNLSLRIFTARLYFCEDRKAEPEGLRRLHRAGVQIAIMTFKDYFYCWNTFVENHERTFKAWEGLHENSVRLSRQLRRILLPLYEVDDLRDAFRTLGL

For `Nc1ccc(Sc2ccc(N)cc2)cc1`, the outcome in [1], in test [3] and in test [4] was inactive. Also, the Potency result in test [2] is “inactive”.
In the case of `O=[N+]([O-])c1c2ccccc2cc2ccccc12`, the outcome in [1], in test [3] and in test [4] was inactive. In addition, the Potency entry in [2], in test [5] and in test [6] was “inactive” in each case.
For the molecule `CC(C)(C)C(O)C(Oc1ccc(Cl)cc1)n1cncn1` (centres undefined), the result in test [1], in test [7], in test [3] and in [4] was inactive. Further, the Potency result in test [2] was “inactive”.
Regarding `Cc1nccc2c1[nH]c1ccccc12`, the molecule was called inactive in test [8], in [9], in test [3] and in test [10].
Turning to `C[C@]12CC[C@H]3[C@@H](CCC4=CC(=O)CC[C@@]43C)[C@H]1CC[C@H]2OC(=O)CCC1CCCC1`, the Potency entry in test [11] was “inactive”. In test [4], the result was inactive.
With `Cc1ccc(Cl)c(O)c1`, the molecule was called inactive in test [1], in [7], in [3] and in [4]. Besides, the Potency entry in test [2] was “inactive”.
As to `COc1ccc2c(c[n+](C)c3c4cc5c(cc4ccc23)OCO5)c1OC`, the result in [8] and in test [9] was inactive.
For `OCCCBr`, the outcome in test [1], in [7], in test [3] and in test [4] was inactive. The Potency result in test [2] is “inactive”.
In the case of `C=CC(=O)NCNC(=O)C=C`, the call in test [1], in [7], in [3] and in [4] was inactive. Moreover, the Potency entry in test [2] is “inactive”.
Take `CC1(N2CCC(n3c([C@@H]4CCCNC4)nc4ccccc43)CC2)CCCCCCC1`: the Potency result in test [11] and in [12] was “inactive” throughout. Also, the Potency in test [13] is 2.82 µM (active). In test [4], the outcome was inactive.
Regarding `Fc1cc(Br)ccc1CBr`, the molecule was classed as inactive in test [1], in test [7], in test [3] and in test [4]. Moreover, the Potency result in test [2] is “inactive”.
As to `Cc1[nH]nc2ccc(-c3cncc(OC[C@@H](N)Cc4c[nH]c5ccccc45)c3)cc12`, the Potency in test [11] was 2.62 µM (active). The outcome in [4] was inactive.
Consider `CC1(C)CC/C(=C/c2ccc(Cl)cc2)C1(O)Cn1cncn1` (centres undefined), for which the molecule was classed as inactive in test [1], in [7], in [3] and in test [4]. Also, in test [2], the Potency entry was “inactive”.
Regarding `CN(C)[C@@H]1C(=O)C(C(N)=O)=C(O)[C@@]2(O)C(=O)C3=C(O)c4c(O)cccc4[C@@](C)(O)[C@H]3[C@H](O)[C@@H]12`, the Potency entry in test [11], in [14], in test [15], in test [16] and in test [17] was “inactive” in each case. The result in test [4] was inactive.
`O=C(O)c1cc(Oc2ccc(C(F)(F)F)cc2Cl)ccc1[N+](=O)[O-]`: the call in test [1], in test [7], in test [3] and in test [4] was inactive.
`CCN(CC)C(=O)c1ccc(C2=CC3(CCNCC3)Oc3cccc(O)c32)cc1`: the Potency entry in test [11] is “inactive”. In addition, the outcome in test [4] was inactive.
As to `CN[C@@H]1Cc2cccc3[nH]c(=O)n(c23)C1`, in [11], the Potency result is “inactive”. Further, the outcome in [4] was inactive.
`O=C(NCC1CCOCC1)c1cnc(Nc2ccc(Cl)cc2Cl)nc1C(F)(F)F`: the Potency entry in test [11] is “inactive”. Besides, the result in test [4] was inactive.
`COC1=C[C@@H]2[C@@H]3Cc4ccc(OC)c(O)c4[C@]2(CCN3C)CC1=O`: the Potency result in test [11] is “inactive”. In addition, the outcome in test [4] was inactive.
As to `CC(=O)[O][Hg][c]1ccccc1`, the Potency in test [2] is 28.2 µM (active); in [15], 3.98 µM (active); in test [16], 2.24 µM (active); in [17], 10 µM (active). In test [18], the Potency result was “inactive”.
Consider `O=c1[nH]c2ccccc2n1C1CCN(Cc2ccc(-c3[nH]c4cc5ncnc5cc4nc3-c3ccccc3)cc2)CC1`, for which the Potency result in test [11] is “inactive”. For the same molecule, in test [4], the outcome was inactive.
